From PubChem BioAssay
Shown are actives, neighbours in structure and some others; about 4.2% of the full set was active somewhere.
esBAF inh – SWI/SNF esBAF complex inhibition; mouse ES cells, Bmi1-luciferase knock-in reporter, 24 h; 100% = twice the neutral-well signal; reporter increase, % at 12.5 µM; actives 2% (n = 350,000); AID 602393; in the data active means activation above about 40%;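 further: 0% = median of the plate's neutral control wells and 100% = double that signal; a rise in the Bmi1 reporter signal indicates esBAF inhibition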
Wnt act – activators of Wnt/beta-catenin signaling | Wnt/beta-catenin reporter cell assay, activator, plate reader | activation, % at 9.35 µM | actives 1.2% (n = 300,000); in the data active means activation above about 30%, passing the limit was not always enough;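 further: 0% = neutral control wells and 100% = positive control wells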
ssDAF12 agonist – activators of S. stercoralis DAF-12 nuclear receptor. HEK293 ssDAF-12/GRIP1 lit1-tk-luc reporter, luminescence; % of 3 µM dafachronic acid response. activation, % at 6.8 µM. actives 1% (n = 370,000). AID 652126;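 active means activation above the mean over all tested compounds plus 3 SD, cut at about 0.9% in these data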;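 further: 0% = DMSO-only wells and 100% = 3 µM delta7-dafachronic acid wells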
hgDAF12 agonist – activates the H. glycines DAF-12 receptor ligand-binding domain. HEK293 GAL4-hgDAF12 UAS-luciferase reporter, agonist luminescence; normalized to butyrate control. actives 1.8% (n = 370,000). activation, % at 6.8 µM;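 active means activation above a cutoff set at the mean of all screened compounds plus 3 SD, cut at about 10% in these data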;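 further: 0% = DMSO wells and 100% = sodium butyrate wells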
DAX1 inh – inhibitors of DAX1 repression of SF-1 activated StAR promoter; inhibition, % at 6.8 µM; HEK293T StAR-luciferase reporter, SF-1/DAX-1 repression relief; AID 652010; actives 1.1% (n = 370,000);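 active means inhibition above the mean over all tested compounds plus 3 SD, cut at about 3.6% in these data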;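 further: 0% = DAX-1 cells with DMSO and 100% = cells lacking DAX-1 with DMSO; higher inhibition means more luminescence from relief of DAX-1 repression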
hcDAF12 agonist – activates DAF-12 receptor from parasite H. contortus; HEK293 hcDAF-12 lit1-tk-luc reporter, luminescence; 0% DMSO, 100% Δ7-dafachronic acid; activation, % at 6.8 µM; actives 1.4% (n = 370,000);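 active means activation above the mean of all tested compounds plus 3 SD, cut at about 5.5% in these data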;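 further: 100% = response to 3 µM Δ7-dafachronic acid high control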
* = called active by the depositor.

What do the screens show for `CCOC(=O)[C@]12CCCC=C1N(Cc1cccc3ccccc13)C(=O)[C@H](CC(=O)NCc1cccc3ccccc13)C2`?
Wnt act: -5; ssDAF12 agonist: 0; hgDAF12 agonist: 1; DAX1 inh: -1; hcDAF12 agonist: 1

How did CC(C)(C)S(=O)(=O)c1cnc2c(-c3ccc(Cl)cc3)cnn2c1N do in these assays?
esBAF inh: 31; Wnt act: 2; ssDAF12 agonist: -1; hgDAF12 agonist: 3; DAX1 inh: 0; hcDAF12 agonist: -1

Results for COc1cc(OC)cc(-c2nc3ccccc3c(=O)n2OC(=O)c2ccccc2C)c1 ?
Wnt act: 5; ssDAF12 agonist: -1; hgDAF12 agonist: 12*; DAX1 inh: 0; hcDAF12 agonist: -1

How did CCS(=O)(=O)Nc1ccc2c(c1)C(=O)N(C)[C@@H]1CC[C@H](CC(=O)NCCOC)O[C@@H]1CO2 do in these assays?
esBAF inh: 0

How did CC=Cc1ccc2n(c1=O)C[C@@H]1[C@@H](CO)[C@H](C(=O)NCCC)[C@H]2N1S(=O)(=O)c1cn(C)cn1 (mixture of isomers) do in these assays?
esBAF inh: -1

Results for CC(=O)N(C)C[C@@H]1Oc2ncc(C#Cc3cccnc3)cc2C(=O)N([C@H](C)CO)C[C@H]1C ?
esBAF inh: 1

What do the screens show for `COC(=O)c1ccc(CN2CCC(CO)(Cc3ccccc3Cl)CC2)cc1`?
esBAF inh: 0; Wnt act: -1; ssDAF12 agonist: -1; hgDAF12 agonist: 2; DAX1 inh: 0; hcDAF12 agonist: -1

Results for COCOCCn1cc(CN2CCS(=O)(=O)N(Cc3ccc(-c4ccc(Cl)nc4)cc3)C(CC(C)C)C2=O)nn1 (stereo unspecified) ?
esBAF inh: 45*; Wnt act: 0; ssDAF12 agonist: -1; hgDAF12 agonist: 3; DAX1 inh: -1; hcDAF12 agonist: 0

How did c1ccc(CCc2nc3ccccc3[nH]2)cc1 do in these assays?
esBAF inh: 20; Wnt act: 42*; ssDAF12 agonist: 0; hgDAF12 agonist: 13*; DAX1 inh: 1; hcDAF12 agonist: 2

How did Cc1cc2nc(-c3ccc(SCc4ccccn4)nc3)[nH]c2cc1C do in these assays?
esBAF inh: 64*; Wnt act: inconclusive; ssDAF12 agonist: -2; hgDAF12 agonist: 4; DAX1 inh: -1; hcDAF12 agonist: 1

How did C[C@@H]1ON(C)[C@H]2C[C@H]3c4cc(Nc5ccccc5)ccc4CCN3C[C@@H]12 do in these assays?
Wnt act: 0; ssDAF12 agonist: -1; hgDAF12 agonist: -1; DAX1 inh: 0; hcDAF12 agonist: -2

What do the screens show for `O=C(CCl)Nc1cccc(-c2cnc3ccccc3n2)c1`?
Wnt act: 24; ssDAF12 agonist: -2; hgDAF12 agonist: 6; DAX1 inh: -3; hcDAF12 agonist: -1

Results for CN(C)CC(=O)Nc1ccc2c(c1)[C@@H]1C[C@H](CC(=O)NCc3cccnc3)O[C@H](CO)[C@@H]1O2 ?
esBAF inh: -3

Results for CCn1cnc2cc(NC(=O)c3cccs3)ccc21 ?
esBAF inh: 23; Wnt act: 15; ssDAF12 agonist: -1; hgDAF12 agonist: 7; DAX1 inh: 3.9*; hcDAF12 agonist: 3

What do the screens show for `COc1ccc(NC(=O)Nc2cccc3c2O[C@@H](CN(C)C)[C@H](C)CN([C@H](C)CO)C3=O)cc1`?
esBAF inh: 3

How did C[C@@H]1CN([C@H](C)CO)C(=O)c2c(c3ccccc3n2C)-c2ccccc2CO[C@@H]1CN(C)C(=O)Nc1ccc2c(c1)OCO2 do in these assays?
esBAF inh: 3; Wnt act: -2; ssDAF12 agonist: -1; hgDAF12 agonist: -2; DAX1 inh: -2; hcDAF12 agonist: 0

How did CN(C)C1=NCCN1CC1CCCC1 do in these assays?
esBAF inh: 0; Wnt act: -2; ssDAF12 agonist: 1.2*; hgDAF12 agonist: 1; DAX1 inh: 0; hcDAF12 agonist: 3

How did COc1cccc(-c2noc(-c3ccoc3C)n2)c1 do in these assays?
Wnt act: 17; ssDAF12 agonist: 1; hgDAF12 agonist: 12*; DAX1 inh: 3; hcDAF12 agonist: 2

What do the screens show for `O=C(Nc1nnc(-c2ccccc2)s1)c1ccccc1O`?
esBAF inh: 67*; Wnt act: 10; ssDAF12 agonist: -1; hgDAF12 agonist: 4; DAX1 inh: 1; hcDAF12 agonist: 1

What do the screens show for `COc1ccc(NC(=O)N[C@H]2CC[C@@H](CCn3cc(-c4ccccn4)nn3)O[C@H]2CO)cc1`?
esBAF inh: -4

Results for CCCC(=O)Nc1ccc2c(c1)OC[C@H](C)N(Cc1ccccn1)C[C@@H](C)[C@H](OC)CN(C)C2=O ?
esBAF inh: 0

Results for COc1ccc(-n2ncc3c(NCc4ccco4)ncnc32)cc1 ?
esBAF inh: 22; ssDAF12 agonist: -1; hgDAF12 agonist: 5; DAX1 inh: 2; hcDAF12 agonist: 2

Results for CCOC(=O)CNC(=O)/C=C/c1ccc2c(c1)OCO2 ?
Wnt act: 0; ssDAF12 agonist: 0.9*; hgDAF12 agonist: 7; DAX1 inh: 0; hcDAF12 agonist: 0

How did CN(C)c1ccc(Nc2nc(N)c3ccccc3n2)cc1 do in these assays?
esBAF inh: -79; Wnt act: 0; ssDAF12 agonist: 1; hgDAF12 agonist: 10*; DAX1 inh: 2; hcDAF12 agonist: 4

What do the screens show for `CCn1cc(CN2CCN(Cc3ccc(C)o3)C(CCO)C2)c2ccccc21` (stereo unspecified)?
Wnt act: 0; ssDAF12 agonist: 0; hgDAF12 agonist: 3; DAX1 inh: 0; hcDAF12 agonist: 5.6*

What do the screens show for `CCc1cc(/C(Cc2ccc3ccccc3n2)=N\O)c(O)cc1O`?
esBAF inh: 50*; Wnt act: -6; ssDAF12 agonist: -1; hgDAF12 agonist: 0; DAX1 inh: -1; hcDAF12 agonist: 3

What do the screens show for `CCc1cc2c(=O)[nH]c(N3CCCC3)nc2s1`?
Wnt act: 22; ssDAF12 agonist: -1; hgDAF12 agonist: 3; DAX1 inh: 0; hcDAF12 agonist: 3

What do the screens show for `CCOc1ccc(C(=O)Nc2ccc3c(c2)OCCO3)cc1[N+](=O)[O-]`?
Wnt act: 0; ssDAF12 agonist: -1; hgDAF12 agonist: 2; DAX1 inh: -1; hcDAF12 agonist: -1

Results for C=CCNc1nnc(Cl)c2ccccc12 ?
Wnt act: -1

How did CCOC(=O)c1cnc2c(-c3ccccc3)cnn2c1C do in these assays?
Wnt act: 56*; ssDAF12 agonist: -1; hgDAF12 agonist: 8; DAX1 inh: 2; hcDAF12 agonist: 5

Results for O=C(Cc1nc2ccccc2[nH]1)c1ccc(Cl)cc1 ?
esBAF inh: 33; Wnt act: 9; ssDAF12 agonist: -1; hgDAF12 agonist: 3; DAX1 inh: 1; hcDAF12 agonist: 1
